Several values for one entry are separate records, joined by “and”; a condition that tells them apart may be missing. Identical values can stand only once. Some structures have more than one record in an assay (separate samples or runs), and their calls can disagree. Activity calls are given as the source filed them. Rule for the calls: active = hit-call score of the fitted dose curve at least 0.9, where 1 is the maximum; inactive = score below 0.9.
Columns and labels:
Details in all cases: mRNA level, 48 h; actives raise or lower the signal
[1] = read-out: Fatty Acid-Binding Protein 1 (FABP1), FABP1 (gene 2168); test: LTEA_HepaRG_FABP1: Life Technologies and Expression Analysis (LTEA) Assay for Fatty Acid-Binding Protein 1 (FABP1) using HepaRG (AID 2283494)
Method in brief: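 Values reflect bidirectional concentration-response fitting of FABP1 mRNA change against 0.5% DMSO controls. Human HepaRG cultures received eight half-log doses (top 100 uM) for 48 h; expression quantified by TaqMan qRT-PCR with housekeeping-gene normalization.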

[2] = read-out: Glutathione S-Transferase (GSTA2), GSTA2 (gene 2939); test: LTEA_HepaRG_GSTA2: Life Technologies and Expression Analysis (LTEA) Assay for Glutathione S-Transferase (GSTA2) using HepaRG (AID 2283497)
Method in brief: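 Oxidative-stress marker GSTA2 is quantified by TaqMan qRT-PCR in HepaRG cultures treated 48 h across an eight-point range to 100 uM. Expression is normalized to endogenous controls and compared with 0.5% DMSO vehicle.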

[3] = read-out: Glutamate-cysteine ligase catalytic (GCLC), GCLC (gene 2729); test: LTEA_HepaRG_GCLC: Life Technologies and Expression Analysis (LTEA) Assay for Glutamate-cysteine ligase catalytic (GCLC) using HepaRG (AID 2283498)
Method in brief: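 Oxidative-stress marker GCLC is measured as mRNA change in human HepaRG liver cells after 48 h chemical treatment in 0.5% DMSO, eight concentrations from 100 uM. Activity is fitted bidirectionally against vehicle.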

[4] = read-out: growth arrest and DNA damage 45 (GADD45G), GADD45G (gene 10912); test: LTEA_HepaRG_GADD45G: Life Technologies and Expression Analysis (LTEA) Assay for growth arrest and DNA damage 45 (GADD45G) using HepaRG (AID 2283499)
Method in brief: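 Differentiated human HepaRG cells in serum-free induction medium were exposed for 48 h to 8 half-log concentrations up to 100 uM in 0.5% DMSO, in duplicate. GADD45G mRNA was measured by TaqMan qRT-PCR, normalised to ACTB, GAPDH and POLR2A, and fitted bidirectionally against DMSO.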

[5] = read-out: Glutathione S-transferase M3 (GSTM3), GSTM3 (gene 2947); test: LTEA_HepaRG_GSTM3: Life Technologies and Expression Analysis (LTEA) Assay for Glutathione S-transferase M3 (GSTM3) using HepaRG (AID 2283501)
Method in brief: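 Differentiated HepaRG cells in serum-free induction medium were exposed in duplicate for 48 h to 8 half-log concentrations up to 100 uM in 0.5% DMSO. GSTM3 mRNA was measured by TaqMan qRT-PCR, normalized to ACTB/GAPDH/POLR2A, and fitted bidirectionally versus DMSO.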

[6] = read-out: Heat shock 70 kDa protein 1 (HSPA1A), gene 3303; test: LTEA_HepaRG_HSPA1A: Life Technologies and Expression Analysis (LTEA) Assay for Heat shock 70 kDa protein 1 (HSPA1A) using HepaRG (AID 2283502)
Method in brief: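 HSPA1A expression measured by qRT-PCR with ACTB/GAPDH/POLR2A normalization; curves fitted in both directions relative to DMSO vehicle. Exposure: 48 h in HepaRG cells, duplicate 8-point half-log series from 100 uM, 0.5% DMSO, serum-free induction medium.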

[7] = read-out: Hypoxia-inducible factor 1-alpha (Homo sapiens) (UniProt Q16665); test: LTEA_HepaRG_HIF1A: Life Technologies and Expression Analysis (LTEA) Assay for Hypoxia-inducible factor 1 (HIF1A) Trancription factor using HepaRG (AID 2283503)
Method in brief: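 HIF1A transcript level read by qRT-PCR (ACTB, GAPDH, POLR2A normalization) after 48 h chemical exposure of HepaRG cultures. Eight half-log concentrations, top 100 uM, 0.5% DMSO vehicle, duplicates; bidirectional curve fit against DMSO baseline.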

[8] = read-out: 3-Hydroxy-3-Methylglutaryl-CoA Synthase 2 (HMGCS2), HMGCS2 (gene 3158); test: LTEA_HepaRG_HMGCS2: Life Technologies and Expression Analysis (LTEA) Assay for 3-Hydroxy-3-Methylglutaryl-CoA Synthase 2 (HMGCS2) using HepaRG (AID 2283504)
Method in brief: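 Differentiated human HepaRG cells were exposed in duplicate for 48 h in serum-free induction medium to eight concentrations (top 100 uM, half-log steps, 0.5% DMSO). HMGCS2 mRNA was quantified by TaqMan qRT-PCR, normalised to ACTB, GAPDH and POLR2A, then fitted bidirectionally against DMSO.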

HGF (gene 3082) = test: LTEA_HepaRG_HGF: Life Technologies and Expression Analysis (LTEA) Assay for Hepatocyte Growth Facto (HGF) using HepaRG (AID 2283505)
Method in brief: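 Differentiated human HepaRG cells in serum-free induction medium were exposed in duplicate for 48 h to eight concentrations (top 100 uM, half-log steps, 0.5% DMSO). HGF mRNA was quantified by qRT-PCR, normalized to ACTB, GAPDH and POLR2A.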

[9] = read-out: Insulin Like Growth Factor 1 (IGF1), IGF1 (gene 3479); test: LTEA_HepaRG_IGF1: Life Technologies and Expression Analysis (LTEA) Assay for Insulin Like Growth Factor 1 (IGF1) using HepaRG (AID 2283506)
Method in brief: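 Expression measured by TaqMan qRT-PCR on a Fluidigm array, with three housekeeping genes for normalisation, after 48 h treatment of HepaRG cells. Top concentration 100 uM with half-log steps, 0.5% DMSO vehicle, bidirectional fit.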

[10] = read-out: Intercellular Adhesion Molecule 1 (ICAM1), ICAM1 (gene 3383); test: LTEA_HepaRG_ICAM1: Life Technologies and Expression Analysis (LTEA) Assay for Intercellular Adhesion Molecule 1 (ICAM1) using HepaRG (AID 2283507)
Method in brief: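 Differentiated HepaRG cells in serum-free induction medium were exposed in duplicate for 48 h to eight half-log concentrations up to 100 uM in 0.5% DMSO. Transcript levels were measured by qRT-PCR normalized to ACTB, GAPDH and POLR2A; bidirectional fits relative to DMSO.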

[11] = read-out: Insulin-like growth factor-binding protein 1 (IGFBP1), IGFBP1 (gene 3484); test: LTEA_HepaRG_IGFBP1: Life Technologies and Expression Analysis (LTEA) Assay for Insulin-like growth factor-binding protein 1 (IGFBP1) using HepaRG (AID 2283508)
Method in brief: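 Differentiated human HepaRG cells in serum-free induction medium were exposed in duplicate for 48 h to eight concentrations, top 100 uM with half-log dilutions, in 0.5% DMSO. Transcript levels came from qRT-PCR normalised to ACTB, GAPDH and POLR2A, fitted bidirectionally against DMSO.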

[12] = read-out: Interleukin 6 (IL6), IL6 (gene 3569); test: LTEA_HepaRG_IL6: Life Technologies and Expression Analysis (LTEA) Assay for Interleukin 6 (IL6) using HepaRG (AID 2283509)
Method in brief: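 Changes in IL6 mRNA, up or down relative to 0.5% DMSO controls, were derived from concentration-response curves in human HepaRG cells treated for 48 h at up to 100 uM, with ACTB, GAPDH and POLR2A as normalizers.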

[13] = read-out: Interleukin 6 Receptor (IL6R), IL6R (gene 3570); test: LTEA_HepaRG_IL6R: Life Technologies and Expression Analysis (LTEA) Assay for Interleukin 6 Receptor (IL6R) using HepaRG (AID 2283510)
Method in brief: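 IL6R transcript level by qRT-PCR after 48 h chemical exposure (8-point, half-log, max 100 uM, 0.5% DMSO vehicle) of HepaRG cells in serum-free induction medium. Normalized to three housekeeping genes; curves fitted in both directions relative to DMSO.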

[14] = read-out: Potassium channel subfamily K member 1 (KCNK1), KCNK1 (gene 3775); test: LTEA_HepaRG_KCNK1: Life Technologies and Expression Analysis (LTEA) Assay for Potassium channel subfamily K member 1 (KCNK1) using HepaRG (AID 2283511)
Method in brief: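 Human HepaRG cultures receive test chemicals for 48 h in 0.5% DMSO, top concentration 100 uM with half-log dilutions. Induction or suppression of KCNK1 mRNA relative to DMSO is derived by bidirectional fitting of qRT-PCR data.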

[15] = read-out: Keratin 19 (KRT19), KRT19 (gene 3880); test: LTEA_HepaRG_KRT19: Life Technologies and Expression Analysis (LTEA) Assay for Keratin 19 (KRT19) using HepaRG (AID 2283512)
Method in brief: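 Differentiated human HepaRG cells, plated 48 h, were exposed in duplicate for 48 h in serum-free induction medium to eight half-log concentrations up to 100 uM in 0.5% DMSO. KRT19 mRNA was quantified by qRT-PCR, normalized to ACTB, GAPDH and POLR2A, and fitted bidirectionally versus DMSO.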

[16] = read-out: JUN Transcription Factor, JUN (gene 3725); test: LTEA_HepaRG_JUN: Life Technologies and Expression Analysis (LTEA) Assay for JUN Transcription Factor using HepaRG (AID 2283513)
Method in brief: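 mRNA measured by TaqMan qRT-PCR after 48 h chemical exposure of HepaRG cultures; normalization to three housekeeping genes. Duplicate eight-point half-log curves from 100 uM in 0.5% DMSO; gain or loss fitted against DMSO baseline.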

CYP3A5 (gene 1577) = test: LTEA_HepaRG_CYP3A5: Life Technologies and Expression Analysis (LTEA) Assay for CYP3A5 using HepaRG (AID 2283493)
Method in brief: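 mRNA levels were quantified by qRT-PCR on Fluidigm arrays and normalized to three housekeeping genes. Differentiated HepaRG cells received 48 h exposure (top 100 uM, half-log steps, 0.5% DMSO vehicle, duplicate); bidirectional fitting versus DMSO.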

[17] = read-out: Cytochrome P450 4A22 (Homo sapiens) (UniProt Q5TCH4); test: LTEA_HepaRG_CYP4A22: Life Technologies and Expression Analysis (LTEA) Assay for Cytochrome P450 4A22 (CYP4A22) using HepaRG (AID 2283495)
Method in brief: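 qRT-PCR of CYP4A22 mRNA (Fluidigm TaqMan, normalized to three housekeeping genes) after 48 h chemical exposure of HepaRG cells; 8-point half-log series, top 100 uM, 0.5% DMSO vehicle. Bidirectional curve fitting vs DMSO baseline.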

[18] = read-out: Cytochrome P450 7A1 (Homo sapiens) (UniProt P22680); test: LTEA_HepaRG_CYP7A1: Life Technologies and Expression Analysis (LTEA) Assay for Cytochrome P450 7A1 (CYP7A1) using HepaRG (AID 2283496)
Method in brief: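 HepaRG, 48 h exposure, 8-pt half-log series from 100 uM, 0.5% DMSO vehicle, duplicates. Readout: TaqMan qRT-PCR mRNA vs three housekeeping genes; bidirectional curve fit against DMSO baseline.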

Measured: AC50

Chain of Hypoxia-inducible factor 1-alpha (Homo sapiens) (Q16665 whole entry, looked up): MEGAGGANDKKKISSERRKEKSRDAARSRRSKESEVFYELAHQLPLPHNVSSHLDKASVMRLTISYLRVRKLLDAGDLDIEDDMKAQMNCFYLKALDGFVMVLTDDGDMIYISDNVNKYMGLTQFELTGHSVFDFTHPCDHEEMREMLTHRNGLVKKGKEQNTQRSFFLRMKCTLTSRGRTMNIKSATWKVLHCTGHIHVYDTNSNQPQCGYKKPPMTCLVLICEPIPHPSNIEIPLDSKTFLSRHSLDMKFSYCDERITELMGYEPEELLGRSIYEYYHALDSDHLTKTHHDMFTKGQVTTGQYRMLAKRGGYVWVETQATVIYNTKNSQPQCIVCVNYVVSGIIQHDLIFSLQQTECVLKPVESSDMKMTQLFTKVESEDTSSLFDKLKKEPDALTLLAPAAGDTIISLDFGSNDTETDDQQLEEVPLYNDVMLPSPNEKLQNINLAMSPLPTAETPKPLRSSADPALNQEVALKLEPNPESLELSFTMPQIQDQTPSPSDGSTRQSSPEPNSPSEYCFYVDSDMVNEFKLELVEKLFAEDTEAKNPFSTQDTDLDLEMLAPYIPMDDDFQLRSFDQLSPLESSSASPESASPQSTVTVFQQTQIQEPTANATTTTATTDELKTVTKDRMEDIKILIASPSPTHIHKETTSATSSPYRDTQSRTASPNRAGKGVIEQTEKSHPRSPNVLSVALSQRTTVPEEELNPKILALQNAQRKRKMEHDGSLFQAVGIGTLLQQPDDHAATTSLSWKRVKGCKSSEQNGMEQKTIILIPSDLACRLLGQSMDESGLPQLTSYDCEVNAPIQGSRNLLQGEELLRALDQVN

C[C@@H]1C[C@@H]([C@H](O)CC2CC(=O)NC(=O)C2)C(=O)[C@@H](C)C1
active: [1] 13.2 µM | [2] 26.6 µM | [3] 33.3 µM | [4] 2.24 µM | [5] 5.85 µM | [6] 30.6 µM | [7] 9.18 µM | [8] 27 µM | HGF (gene 3082) 71.7 µM | [9] 9.09 µM | [10] 11.9 µM | [11] 22.3 µM | [12] 11.8 µM | [14] 12.2 µM | [15] 12.5 µM | [16] 30 µM
inactive: [13]

COc1cc(-c2ccc(N)c(OC)c2)ccc1N
inactive: CYP3A5 (gene 1577) | [18] | [2] | [3] | [4] | [5] | [6] | [7] | [8] | HGF (gene 3082) | [10] | [11] | [12] | [13] | [14] | [15] | [16]
active: [1] 46.3 µM and 32.8 µM | [17] 38.3 µM and 50 µM | [18] 57.4 µM | [6] 75 µM | [8] 42.7 µM | [9] 39.4 µM and 34.4 µM | [11] 86.9 µM | [12] 13 µM | [15] 42.3 µM | [16] 50 µM

CCCCCCCCc1ccc(O)cc1
active: [1] 71.8 µM | [8] 64.6 µM
not listed: [17] | [18]
inactive: all other assays above

From PubChem BioAssay (EPA / NIEHS)
